What was measured:
Test in all cases: PBM binding z-score (relative to random genomic background probes); higher = stronger binding; sequences stand for … in GC…GCGATTGACAGCGTAGAATGAAGG
[1] = system: FXR:RXRa (NR concentration 270 nM, RXRa partner concentration 90 nM)
How it was run: (§1)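 Binding buffer was PBS pH 7.4 with 2% milk, 0.02% Triton X-100, 1 mM DTT, 0.2 mg/mL BSA and 0.4 mg/ml salmon testes DNA. In it, ligand-free nuclear receptor dimers were incubated 1 h on custom Agilent 4×180K protein-binding microarrays carrying double-stranded probes. Antibodies against each partner (one per run) detected binding, and z-scores were calculated against random background probes after regression normalization of scanned fluorescence.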

[2] = system: LXRa:RXRa (NR concentration 270 nM, RXRa partner concentration 90 nM)
How it was run: as §1

[3] = system: LXRa homodimer (NR concentration 270 nM)
How it was run: as §1

[4] = system: LXRb:RXRa (NR concentration 270 nM, RXRa partner concentration 90 nM)
How it was run: as §1

[5] = system: LXRb homodimer (NR concentration 270 nM)
How it was run: as §1

[6] = system: PPARa:RXRa (NR concentration 270 nM, RXRa partner concentration 90 nM)
How it was run: as §1

[7] = system: PPARg:RXRa (NR concentration 180 nM, RXRa partner concentration 90 nM)
How it was run: as §1

[8] = system: PPARg:RXRa 270nM:90nM, anti-RXR (NR concentration 270 nM, RXRa partner concentration 90 nM)
How it was run: as §1

[9] = system: PPARg:RXRa 30nM:10nM, anti-RXR (NR concentration 30 nM, RXRa partner concentration 10 nM)
How it was run: as §1

[10] = system: PPARg:RXRa 90nM:30nM, anti-RXR (NR concentration 90 nM, RXRa partner concentration 30 nM)
How it was run: as §1

Sequence | PBM binding z-score [1] | PBM binding z-score [2] | PBM binding z-score [3] | PBM binding z-score [4] | PBM binding z-score [5] | PBM binding z-score [6] | PBM binding z-score [7] | PBM binding z-score [8] | PBM binding z-score [9] | PBM binding z-score [10]
TTACCAAGGCGAAGGTCGTTGATCCCTCTGTAGA | 1.8 | 1.55 | -0.229 | 1.43 | -0.992 | 2.44 | 3.98 | 5.81 | 3.02 | 5.86
GGAACGAGGGCATACGAGTTGATAGCATGGCGAT | 1.33 | 0.61 | -0.418 | -0.0696 | -0.795 | 1.25 | 1.28 | 0.666 | 0.135 | 0.26
ATATGTAGGTTACATACGGGTCATTCAGGCTATG | 2.41 | 4.56 | 1.98 | 2.83 | 0.718 | 4.43 | 6.06 | 4.92 | 2.62 | 4.19
TCTATTAGGTGATTAGGGCAACCGAAACAGCGGA | 0.654 | 0.587 | 0.0646 | 0.425 | 0.526 | 1.86 | 2.13 | 2.98 | 3.56 | 2.97
CTTACTGGGCCAAGGTCATTGATCAGTCAAAGCA | 3.38 | 3.5 | 1.27 | 3.15 | 0.239 | 4.7 | 6.21 | 5.67 | 3.67 | 5.42
GCTAGTTGGTCAGTAAAAGATCACACACCGGTCG | -0.109 | -0.07 | 0.00819 | -0.18 | -0.212 | -0.194 | 0.637 | -0.0816 | -0.233 | -0.12
CGTCCAAGGTCATAGGAGGTTAGTGAAGACAGAT | 7.23 | 6.11 | 2.12 | 4.77 | 0.715 | 5.61 | 4.92 | 5 | 2.04 | 3.54
TGGAGTAGGTTAGTCGGGGCATTCAGCCAACATA | 0.43 | 0.268 | 0.358 | 1.05 | 1.05 | 1.31 | 0.778 | 1.32 | 0.564 | 1.22
GCTAGCAGGCCATTCGGGTCACTCAATGACGGGC | 1.03 | 0.603 | -0.377 | 0.577 | -1.07 | 1.9 | 0.695 | 0.555 | -0.392 | 0.105
GCGACTGGGGCCAAGCAGGTTACCATAAGGTTGG | -0.268 | -0.471 | -0.686 | -0.129 | -1.37 | 0.516 | 0.164 | -0.27 | -0.91 | -0.642
ACTAGCAGGCCAAGTTTGGGACACTCAAACAAAG | -0.139 | -0.665 | -0.588 | -0.515 | -0.807 | -0.478 | 0.0502 | -0.814 | -0.775 | -0.548
GCGACTGGGGCAAAGCAGTTTACCATAAGGTTGG | -0.303 | -0.296 | -0.507 | -0.071 | -1.21 | 0.822 | 1.17 | 1.31 | -0.433 | 0.756
GCTGCTTGGTCAACTGATGGTCAGCTAAAGCTCG | -0.663 | -0.552 | -0.675 | -0.752 | -0.593 | -0.414 | -0.68 | -0.367 | -1.15 | -0.725
TTGAGTAGGTTACCAATGGGGCATTCAGCTTTCT | 0.0857 | 1.41 | -0.22 | 1.21 | -0.0643 | 1.36 | 1.23 | 1.9 | 1.01 | 1.5
AGAATGAGGTTAACATCAGGGAAACAGAATACAT | 2.93 | 2.97 | -0.211 | 2.21 | -0.23 | 4.3 | 3.36 | 3.34 | 1.39 | 2.46
TCGAGTAGGTTAGGCGGGGCATTCAGCCAACATA | 0.223 | 0.211 | -0.616 | 0.946 | 0.912 | 0.687 | -0.0188 | 0.886 | 0.825 | 0.705

Sequence | PBM binding z-score [1] | PBM binding z-score [2] | PBM binding z-score [3] | PBM binding z-score [4] | PBM binding z-score [5] | PBM binding z-score [6] | PBM binding z-score [7] | PBM binding z-score [8] | PBM binding z-score [9] | PBM binding z-score [10]
ACTAGCAGTCCAAGTTTGGGTCACTCAAACAAAG | 0.21 | 0.226 | -0.0309 | 0.795 | -0.524 | 1.13 | -0.105 | 0.22 | -0.155 | -0.0965
TCATATAGGTAAACAGGTGAAATTCCGTAAGTTA | 1.25 | 1 | 0.35 | 1.2 | -0.0512 | 2.32 | 2.75 | 3.22 | 4.19 | 3.8
CCTTACGGGTCACGAGGTAATAGCACGACGAGCG | 6.82 | 4.16 | -0.00739 | 3.79 | 0.00142 | 5.93 | 7.12 | 6.63 | 3.83 | 5.54
ACTATTAGTTGACTTAGGGCTACCGATACGACGC | 0.0661 | -0.121 | -0.0225 | -0.352 | 0.601 | -0.131 | 0.862 | -0.0974 | 0.182 | -0.112
GCTATTAGTTGAAAGGACAACCGAATGATTCTCG | -0.0393 | -0.0503 | -0.151 | -0.41 | -0.0299 | 0.0455 | 0.857 | 1.45 | 0.556 | 0.958
CGTCCAAGGTCAGTAGGTCAGTGAAAGCGACGTG | 4.68 | 3.18 | 0.336 | 2.78 | 0.0496 | 5.1 | 6.2 | 6 | 2.74 | 4.9
ACTAGCAGGCCAAGGGTAACTCAAGATTAGTCCG | -0.105 | 0.773 | -0.457 | -0.0796 | -0.553 | 1.83 | 3.38 | 4.86 | 2.86 | 4.78
CGAACTAGGTCTTCCAGGACAGTGAATACATTGA | 0.011 | -0.496 | 0.128 | -0.568 | -0.706 | 0.796 | 0.846 | 0.622 | -0.0415 | 0.143
ACAGACAGGTGATGAAGGTAATTCAGGCTATCAT | -0.202 | -0.317 | -0.115 | -0.471 | -0.286 | 0.215 | 0.583 | -0.256 | 0.0788 | -0.356
TTACCAAGCTGAAGGTCGTTGATCCCTCTGTAGA | 1.61 | 1.68 | -0.245 | 1.04 | -0.907 | 1.03 | 0.527 | 2.36 | 0.492 | 1.8
TAGCCTAGGTCATGCGGGCCCGTATAGTGTCGGC | 3.96 | 3.12 | 0.169 | 1.59 | 0.214 | 3.37 | 1.74 | 2.29 | 0.0314 | 1.22
CTCGAAAGGTCGTGATCAGGTGAGTATACCAAAC | 5.37 | 3.83 | 0.129 | 3.24 | 0.0388 | 4.89 | 3.12 | 3.71 | 1.2 | 2.73
AGAATGAGGTTAGGATCAGGGAAACAGAATACAT | 0.875 | 0.506 | -0.0173 | 1.16 | 0.0197 | 2.19 | 1.11 | 1 | 0.649 | 0.78
AGTATTAGTTGACTTAGGGCAACCGATACGACGC | 0.048 | 0.00134 | 0.42 | 0.0482 | 0.3 | 0.128 | 0.82 | 0.435 | 0.448 | 0.623
CCTGCTGGGCCACGAAAGGTCATTGATTCAGTGA | 3.41 | 5.49 | 4.48 | 4.19 | 0.0525 | 4.2 | 1.59 | 3.23 | 0.385 | 2.27
TATACAGGGTTAAAGGCCAGAGTACGAATGTCGA | 2.5 | 2.59 | 0.356 | 1.91 | 0.834 | 3.84 | 5.07 | 5.44 | 3.04 | 4.7
